Results from ChEMBL document CHEMBL4296183, “CO-ADD screening of NIH NCI Natural Product Set III” (2020).
For some of these results: Entries with a potency or affinity are not part of this list.

Tested on: Escherichia coli
Experiment: Antibacterial activity against Escherichia coli ATCC 25922 (CO-ADD:GN_001); MIC in CAMBH media using NBS plates, by Resazurin F(560/590)
Type: functional
Settings: Concentration 20 uM, ASSAY_TEST Inhibition of Bacterial Growth, detection method Resazurin, Fluorescence (ex560/em590), MEDIA CAMHB, plate type 384well, CORNING #3640, time 18 hr

Row | SMILES | Inhibition [%]
1 | COC(=O)C1C2CC3c4[nH]c5cc(OC)ccc5c4CCN3CC2CC(OC(=O)CCc2cc(OC)c(OC)c(OC)c2)C1OC (configuration not stated) | 1.29
2 | CN1CCc2cc3c(cc2C(=O)Cc2ccc4c(c2C1)OCO4)OCO3.Cl [PROTOPINE HYDROCHLORIDE] | 3
3 | CC(C)=CC(=O)OC1C2C(C)C(=O)OC2C(O)C(C)C2C=CC(=O)C21C (configuration not stated) | -1.23
4 | CC1(C)CCCC2(C)C3=C(CCC12)C(=O)OC3 (configuration not stated) | 1.76
5 | CC(=O)CCCCn1c(=O)c2c(ncn2C)n(C)c1=O [PENTOXIFYLLINE] | 9.18
6 | COC(=O)NC1C(C)OC(OC2C/C=C(/C)C3C=CC4C(OC5CC(OC6CCC(OC7CC(O)C(OC8CCC(O)C(C)O8)C(C)O7)C(C)O6)C(OC(C)=O)C(C)O5)C(C)CC(C)C4C3(C)/C(O)=C3/C(=O)OC4(CC(C=O)=CC(O)C4/C=C\2C)C3=O)CC1(C)[N+](=O)[O-] (configuration not stated) | 6.38
7 | COc1cc2c3c(c4ccc(OC)c(OC)c4c2cc1OC)CN1CCC[C@@H]1C3 [TYLOCREBRINE] | 1.54
8 | CC(=O)C1CCCC(=O)/C=C/C(=O)O1 (configuration not stated) | -0.06
9 | C=C1C(=O)OC2CC3(C)CCCC(C)C3=CC12 (configuration not stated) | -1.07
10 | CC(C)=CCc1c2c(c3occ(-c4ccc(O)c(O)c4)c(=O)c3c1O)C=CC(C)(C)O2 [POMIFERIN] | 0.91
11 | CCC1NC(=O)C(NC(=O)c2ncccc2O)C(C)OC(=O)C(c2ccccc2)NC(=O)C2CC(=O)CCN2C(=O)C(Cc2ccccc2)N(C)C(=O)C2CCCN2C1=O (configuration not stated) | 1.18
12 | C[C@@H]1C(=O)C[C@H]2C(C)(C)CCC[C@]2(C)[C@@]1(O)CCc1ccoc1 | 1.88

Tested on: Klebsiella pneumoniae
Settings: Concentration 20 uM; ASSAY_TEST Inhibition of Bacterial Growth; detection method Absorption (OD600); MEDIA CAMHB; plate type 384well; NBS; CORNING #3640; time 18 hr

Row | SMILES | Inhibition [%]
13 | CC(=O)O.COc1ccc2c(=O)oc3c(OC)cc(CCN(C)C)c4c(=O)oc1c2c34 | 15.37
14 | COc1cc(C)c2c(c1C=O)Oc1c(c(C)c(O)c3c1C(O)OC3=O)OC2=O (configuration not stated) [STICTIC ACID] | -0.81
15 | CC1(C)C(=O)N2c3ccccc3C3(CC(N4C(=O)c5ccccc5C4=O)C(=O)O3)C2N1C(=O)OCc1ccccc1 (configuration not stated) | -2.04
16 | COc1c2occc2cc2ccc(=O)oc12 [METHOXSALEN] | 4.76
17 | C=C1C(=O)OC2CC(C)C3(O)CCC(=O)C3(C)CC12 (configuration not stated) | 2.56
18 | COc1ccc2c(c1OC)C(=O)O[C@@H]2[C@H]1c2c(cc3c(c2OC)OCO3)CCN1C [NOSCAPINE] | -0.26
19 | CC(C)CC1NC(=O)C(C(C)C)NC(=O)CC(C)COC(=O)C(CC(C)C)N(C)C(=O)C(C(C)C)NC(=O)C(C(C)C)OC1=O (configuration not stated) | 6.52
20 | COc1c2occc2c(OC)c2c(=O)cc(C)oc12 [KHELLIN] | 15.74
21 | CCCCCc1cc(O)cc2c1Oc1cc(O)cc(C(=O)CCCC)c1C(=O)O2 | -6.31
22 | CC(=O)Oc1ccc2ccc(=O)oc2c1OC(C)=O | 9
23 | O=c1oc2c(O)c(O)cc3c(=O)oc4c(O)c(O)cc1c4c23 [ELLAGIC ACID] | 25.12
24 | COC(=O)[C@@H]1[C@H]2C[C@@H]3c4[nH]c5ccccc5c4CCN3C[C@@H]2CC[C@@H]1O | -5.72
25 | COc1cc([C@@H]2c3cc4c(cc3[C@@H](OC3OC5CO[C@@H](c6cccs6)OC5C(O)C3O)[C@H]3COC(=O)[C@H]23)OCO4)cc(OC)c1O (some centres not stated) | -0.01
26 | COC(=O)C1C2CC3c4[nH]c5cc(OC)ccc5c4CCN3CC2CC(OC(=O)CCc2cc(OC)c(OC)c(OC)c2)C1OC (configuration not stated) | -7.51
27 | CN1CCc2cc3c(cc2C(=O)Cc2ccc4c(c2C1)OCO4)OCO3.Cl [PROTOPINE HYDROCHLORIDE] | 4.34
28 | CC(C)=CC(=O)OC1C2C(C)C(=O)OC2C(O)C(C)C2C=CC(=O)C21C (configuration not stated) | 13.7
29 | CC1(C)CCCC2(C)C3=C(CCC12)C(=O)OC3 (configuration not stated) | 7.04
30 | CC(=O)CCCCn1c(=O)c2c(ncn2C)n(C)c1=O [PENTOXIFYLLINE] | -2.03
31 | COC(=O)NC1C(C)OC(OC2C/C=C(/C)C3C=CC4C(OC5CC(OC6CCC(OC7CC(O)C(OC8CCC(O)C(C)O8)C(C)O7)C(C)O6)C(OC(C)=O)C(C)O5)C(C)CC(C)C4C3(C)/C(O)=C3/C(=O)OC4(CC(C=O)=CC(O)C4/C=C\2C)C3=O)CC1(C)[N+](=O)[O-] (configuration not stated) | 4.04
32 | COc1cc2c3c(c4ccc(OC)c(OC)c4c2cc1OC)CN1CCC[C@@H]1C3 [TYLOCREBRINE] | 13.12
33 | CC(=O)C1CCCC(=O)/C=C/C(=O)O1 (configuration not stated) | -0.08
34 | C=C1C(=O)OC2CC3(C)CCCC(C)C3=CC12 (configuration not stated) | 10.15
35 | CC(C)=CCc1c2c(c3occ(-c4ccc(O)c(O)c4)c(=O)c3c1O)C=CC(C)(C)O2 [POMIFERIN] | 26.31
36 | CCC1NC(=O)C(NC(=O)c2ncccc2O)C(C)OC(=O)C(c2ccccc2)NC(=O)C2CC(=O)CCN2C(=O)C(Cc2ccccc2)N(C)C(=O)C2CCCN2C1=O (configuration not stated) | 4.35
37 | C[C@@H]1C(=O)C[C@H]2C(C)(C)CCC[C@]2(C)[C@@]1(O)CCc1ccoc1 | -12.83
